The source made the active and inactive calls. Unless noted, how the calls were made is not given here.

Assay [1] is described as follows: compounds binding Alexa647 anti-His antibody – biochemical, small-molecule microarray, 635 nm fluorescence, artefact control for SMM control protein annotation, primary screen (AID 1128).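 Further: score merges feature fluorescence with signal-to-noise for each printed compound spot.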 The note with it: higher = more signal.
Assay [2] relates to Human papillomavirus type 1a E7 protein (residues 1-88). The assay can be described thus: HPV1a E7 small-molecule binders, primary screen, biochemical, small-molecule microarray, residues 1-88, 635 nm (AID 1129). The note with it: small-molecule microarray binding, fluorescence 635 nm; higher = more signal.
The target of assay [3] is Focal adhesion kinase 1 (Homo sapiens) (UniProt Q05397). In words: PTK2 protein binding on printed compound slides – biochemical, small-molecule microarray, 635/667 nm fluorescence, BSA, DTT, primary screen (AID 1130).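 Further: composite of spot emission at 667 nm and signal to noise over triplicate slides.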 The note with it: 635 nm fluorescence, higher = more signal.
Chain of Focal adhesion kinase 1 (Homo sapiens) (Q05397 whole entry, looked up): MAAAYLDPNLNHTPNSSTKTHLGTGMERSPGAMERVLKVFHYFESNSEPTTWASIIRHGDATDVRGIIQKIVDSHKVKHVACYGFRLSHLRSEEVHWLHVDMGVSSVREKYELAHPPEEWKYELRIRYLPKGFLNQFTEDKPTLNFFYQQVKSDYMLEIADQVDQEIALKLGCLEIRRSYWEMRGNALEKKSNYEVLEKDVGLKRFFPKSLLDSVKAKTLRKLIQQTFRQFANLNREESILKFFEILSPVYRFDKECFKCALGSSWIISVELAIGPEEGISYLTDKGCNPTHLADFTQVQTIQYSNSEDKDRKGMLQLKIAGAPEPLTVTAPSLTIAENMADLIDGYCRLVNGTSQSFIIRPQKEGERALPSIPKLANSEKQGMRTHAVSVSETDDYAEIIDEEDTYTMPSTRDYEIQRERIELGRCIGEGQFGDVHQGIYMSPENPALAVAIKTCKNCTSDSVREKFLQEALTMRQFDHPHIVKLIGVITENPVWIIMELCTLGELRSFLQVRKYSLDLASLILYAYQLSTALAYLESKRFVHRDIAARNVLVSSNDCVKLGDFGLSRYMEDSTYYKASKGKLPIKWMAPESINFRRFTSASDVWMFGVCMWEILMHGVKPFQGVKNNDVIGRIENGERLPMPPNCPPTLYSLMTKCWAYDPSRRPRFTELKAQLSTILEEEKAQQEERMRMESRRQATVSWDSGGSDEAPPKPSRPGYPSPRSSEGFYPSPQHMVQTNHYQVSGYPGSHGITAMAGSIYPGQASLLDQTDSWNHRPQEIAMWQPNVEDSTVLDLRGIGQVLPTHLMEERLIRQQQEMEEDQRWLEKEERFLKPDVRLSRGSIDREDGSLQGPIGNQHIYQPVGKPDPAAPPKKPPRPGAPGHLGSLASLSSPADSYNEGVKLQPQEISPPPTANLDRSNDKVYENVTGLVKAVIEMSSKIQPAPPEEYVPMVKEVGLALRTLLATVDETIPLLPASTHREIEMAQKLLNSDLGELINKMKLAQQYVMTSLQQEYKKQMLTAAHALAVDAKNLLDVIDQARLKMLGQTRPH
The subject of assay [4] is Fibrinogen (Alexa647-labelled). In words: Alexa647-fibrinogen binding to printed small molecules – biochemical, small-molecule microarray, 635/667 nm fluorescence, artefact control for SMM control-protein annotation, profiling panel (AID 1131).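 Further: z-score merges 667 nm fluorescence with per-spot signal-to-noise over triplicate slides.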 The note with it: fibrinogen-A647 binding fluorescence, higher = more signal.
In assay [5] the target is Follistatin (Homo sapiens) (UniProt P19883). The assay can be described thus: FST protein binding to printed compounds – biochemical, small-molecule microarray, 635/667 nm fluorescence, primary screen (AID 1132). The note with it: 635 nm fluorescence, higher = more signal.
Chain of Follistatin (Homo sapiens) (P19883 whole entry, looked up): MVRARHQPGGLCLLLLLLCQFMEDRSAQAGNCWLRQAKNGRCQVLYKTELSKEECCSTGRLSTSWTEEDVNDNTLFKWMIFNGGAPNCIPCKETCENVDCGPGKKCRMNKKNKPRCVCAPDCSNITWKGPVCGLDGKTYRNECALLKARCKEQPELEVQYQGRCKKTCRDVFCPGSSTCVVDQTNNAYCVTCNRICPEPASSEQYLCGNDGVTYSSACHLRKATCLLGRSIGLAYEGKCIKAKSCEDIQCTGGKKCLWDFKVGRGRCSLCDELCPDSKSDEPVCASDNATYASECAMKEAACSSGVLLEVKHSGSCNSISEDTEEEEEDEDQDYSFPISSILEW
Assay [6] deals with Fibroblast growth factor 2 (Homo sapiens) (UniProt P09038). The assay can be described thus: basic fibroblast growth factor binding to printed compounds – biochemical, small-molecule microarray, 635/667 nm fluorescence, primary screen (AID 1133). The note with it: FGF2, fluorescence 635/667, higher = more signal.
Chain of Fibroblast growth factor 2 (Homo sapiens) (P09038 whole entry, looked up): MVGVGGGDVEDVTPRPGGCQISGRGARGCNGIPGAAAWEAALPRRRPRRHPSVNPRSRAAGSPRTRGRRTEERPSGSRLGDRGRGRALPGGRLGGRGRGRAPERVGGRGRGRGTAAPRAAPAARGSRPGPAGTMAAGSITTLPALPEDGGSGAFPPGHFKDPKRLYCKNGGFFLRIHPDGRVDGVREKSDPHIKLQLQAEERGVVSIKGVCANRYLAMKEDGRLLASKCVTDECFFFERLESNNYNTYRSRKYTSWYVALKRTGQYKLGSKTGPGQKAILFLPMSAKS
Assay [7] is described as follows: JC-1 mitochondrial potential readout, lung cancer cells – cell-based, A549, JC-1 fluorescence, basal, 24 h, 100 nL, profiling panel (AID 1138).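 Further: A549 lung adenocarcinoma cells under basal conditions with no added stimulus; test concentration not given here.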 The note with it: higher = more signal.
For a further assay, the system named is Lefty1. In words: Lefty1 protein binding to printed compounds – biochemical, small-molecule microarray, 635/667 nm fluorescence, primary screen (AID 1139). The note with it: fluorescence 635/667, higher = more signal.
The subject of assay [8] is wheat germ agglutinin (Triticum aestivum), Alexa647-labelled. The assay can be described thus: Alexa647-WGA lectin binding to printed small molecules – biochemical, small-molecule microarray, 635/667 nm fluorescence, artefact control for SMM control-protein annotation, profiling panel (AID 1140).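 Further: score merges 667 nm feature emission with signal to noise over triplicate slides.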 The note with it: WGA-A647 binding, 635 nm fluorescence, higher = more signal.

Assay [9] concerns the target Luciferin 4-monooxygenase (Photinus pyralis) (UniProt P08659). In words: inhibition of purified Photinus pyralis luciferase – biochemical, luminescence, purified enzyme, 2006 set, primary screen (AID 1141).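 Further: cell-free assay with purified firefly luciferase at 100 ng per well in PBS; test concentration not given here.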 The note with it: purified firefly luciferase, SteadyGlo luminescence, 30 min; higher = more signal, called active from +8 up or from −8 down.
The test system of assay [10] is Wnt5a (protein binding on small-molecule microarray). The assay can be described thus: small molecules binding Wnt5a protein – biophysical, small-molecule microarray, 635/667 nm fluorescence, primary screen (AID 1142).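 Further: fluorescence read at 667 nm with signal to noise per printed feature.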 The note with it: 635 nm fluorescence, higher = more signal.
Assay [11] can be described thus: ATP-based viability of Huh7 replicon cells – cell-based, CellTiter-Glo luminescence, basal, 48 h, cytotoxicity control for HCV replication inhibitor project, primary screen (AID 1143).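 Further: Huh7 hepatoma cells carrying a hepatitis C replication reporter with no stimulus; test concentration not given here.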 The note with it: higher = more signal, called active from +8 up or from −8 down.
Assay [12] in a line: Pseudomonas biofilm growth suppression – PAO1 strain, BacTiter-Glo luminescence, LB-PBS, primary screen (AID 1144). The note with it: P. aeruginosa PAO1 biofilm, 12 h, higher = more signal.
The nature of assay [13]: basal CRE-LacZ reporter activity in PC12 – cell-based, unstimulated, primary screen (AID 1145). The note with it: no forskolin, luminescence, 4.5 h, higher = more signal, called active from +8 up or from −8 down.
The nature of assay [14]: forskolin-driven CRE-LacZ activity in PC12 – cell-based, CRE-LacZ reporter, forskolin-stimulated, primary screen (AID 1146).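 Further: PC12 cells with 6xCRE LacZ reporter stimulated by forskolin 10 µM; beta-galactosidase reporter signal reflecting CREB driven transcription.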 The note with it: luminescence, 4.5 h, higher = more signal, called active from +8 up or from −8 down.
For assay [15], the target named is Streptavidin (Streptomyces avidinii) (UniProt P22629). The assay can be described thus: compounds binding control protein streptavidin – biophysical, small-molecule microarray, 635/667 nm fluorescence, artefact control for SMM compound annotation, primary screen (AID 1147).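 Further: signal reflects streptavidin binding to arrayed compounds as a control protein.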 The note with it: higher = more signal.
Chain of Streptavidin (Streptomyces avidinii) (P22629 whole entry, looked up): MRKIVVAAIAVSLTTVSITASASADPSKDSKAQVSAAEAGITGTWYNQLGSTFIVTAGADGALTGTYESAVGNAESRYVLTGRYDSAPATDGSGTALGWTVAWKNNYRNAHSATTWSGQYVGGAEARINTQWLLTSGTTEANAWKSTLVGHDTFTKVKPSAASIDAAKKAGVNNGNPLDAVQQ
Assay [16] in a line: probe aInhba binding on compound microarray – biochemical, small-molecule microarray, 635/667 nm fluorescence, primary screen (AID 1148).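 Further: score merges 667nm spot fluorescence with signal-to-noise for antibody binding to printed compounds.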 The note with it: higher = more signal.
For assay [17], the target named is Torsin-1A (Homo sapiens) (UniProt O14656). In words: TOR1A wild-type binding on microarray – cell lysate, small-molecule microarray, lysate, 635/667 nm, primary screen (AID 1149). The note with it: COS7 hTOR1A-WT lysate, 635 nm fluorescence, higher = more signal.
Chain of Torsin-1A (Homo sapiens) (O14656 whole entry, looked up): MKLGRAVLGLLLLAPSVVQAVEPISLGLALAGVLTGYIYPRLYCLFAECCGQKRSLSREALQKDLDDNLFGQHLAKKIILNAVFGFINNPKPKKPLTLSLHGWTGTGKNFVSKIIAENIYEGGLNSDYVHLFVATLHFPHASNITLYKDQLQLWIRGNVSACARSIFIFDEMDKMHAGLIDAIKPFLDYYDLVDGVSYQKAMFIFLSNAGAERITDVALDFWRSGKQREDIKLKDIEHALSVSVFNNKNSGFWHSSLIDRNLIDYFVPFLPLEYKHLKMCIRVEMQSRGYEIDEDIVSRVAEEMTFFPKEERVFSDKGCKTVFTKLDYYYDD
Assay [18] shares this target. In words: torsin A mutant lysate binding on microarrays – cell lysate, small-molecule microarray, COS7 lysate, 635/667 nm fluorescence, primary screen (AID 1150).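 Further: score pools 667 nm emission and signal to noise measuring lysate protein binding.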 The note with it: COS7 hTOR1A mutant lysate, 635 nm fluorescence, higher = more signal.
For assay [19], the system named is Sonic hedgehog protein (Shh). The assay can be described thus: Sonic hedgehog microarray binding compounds – biochemical, small-molecule microarray, 635/667 nm fluorescence, primary screen (AID 1151).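 Further: Shh protein binding to compounds spotted on small-molecule microarray slides; score combines spot fluorescence intensity with signal-to-noise across triplicate slides.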 The note with it: 635 nm fluorescence, higher = more signal.

Chain of Luciferin 4-monooxygenase (Photinus pyralis) (P08659 whole entry, looked up): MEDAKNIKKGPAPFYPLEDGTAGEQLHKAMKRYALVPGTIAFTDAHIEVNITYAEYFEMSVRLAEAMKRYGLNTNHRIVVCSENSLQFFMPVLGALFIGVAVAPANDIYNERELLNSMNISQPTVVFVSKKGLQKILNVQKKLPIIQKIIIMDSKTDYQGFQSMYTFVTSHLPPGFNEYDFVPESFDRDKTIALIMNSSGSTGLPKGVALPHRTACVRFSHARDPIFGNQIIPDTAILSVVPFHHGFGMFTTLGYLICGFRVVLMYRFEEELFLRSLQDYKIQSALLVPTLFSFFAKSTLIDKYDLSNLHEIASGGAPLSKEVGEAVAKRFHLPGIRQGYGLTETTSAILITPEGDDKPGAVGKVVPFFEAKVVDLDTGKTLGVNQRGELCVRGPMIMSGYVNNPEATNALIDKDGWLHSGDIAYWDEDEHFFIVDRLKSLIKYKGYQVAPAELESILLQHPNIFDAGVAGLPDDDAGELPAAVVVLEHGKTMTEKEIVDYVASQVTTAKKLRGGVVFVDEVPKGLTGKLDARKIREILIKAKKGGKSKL

With `COC(=O)[C@H](Cc1ccccc1)N1CC2=C[C@@H](C3CC3)n3c(=O)n(C)c(=O)n3[C@H]2[C@@H]1[C@@H](O)Cc1ccccc1`, the composite z-score in assay [1] came to 0.0823; in assay [2], 0.881; in assay [3], 0.148; in assay [4] it was 0.588; in [5], 0.898; in [6] it was 0.212. Besides, the composite z-score in the assay on Lefty1 is 0.972; in assay [8], 0.0263; in assay [10], 0.0601; in assay [15], 0.462; in [16], -0.0589; with Torsin-1A (Homo sapiens) [17] it was 0.413. Also, the composite z-score with Torsin-1A (Homo sapiens) [18] was -0.0857; in [19], 1.4. For the same compound, the z-score in assay [7] was 1.58; in assay [9], -0.126 (inactive); in [11], -1.18 (inactive); in assay [12] it was 0.39 (inactive); in assay [13], 2.03 (inactive); in assay [14], -0.269 (inactive).
For the compound `C=C(COC)C(=O)CC[C@@H](OC(C)=O)c1ccc(CO)o1`, the composite z-score in [1] was -0.555; in assay [2] it was -0.724; in assay [3] it was -0.285; in [4], 0.966; in [5] it was 1.33; in assay [6] it was 1.32. Also, the composite z-score was 1.73 in the assay with Lefty1; 0.397 in assay [8]; 0.111 in assay [10]; -0.374 in assay [15]; 0.138 in assay [16]; 0.463 with Torsin-1A (Homo sapiens) [17]. In addition, the values for the composite z-score (with Torsin-1A (Homo sapiens) [18]; in assay [19]) were 1.06 and 2.14, respectively. Besides, the z-score in assay [7] was -0.57; in [9], -1.15 (inactive); in assay [11], 0.622 (inactive); in assay [12], -0.238 (inactive); in [13], 0.363 (inactive); in assay [14], 0.283 (inactive).
Regarding `C=CC(=C)[C@H]1Oc2ccccc2S(=O)(=O)N2CCC[C@@H]12`, the composite z-score in assay [1] was -0.133; in assay [2], -0.492; in assay [3] it was -0.139; in [4] it was 0.224; in assay [5] it was 0.434; in assay [6], 0.0668. Further, the composite z-score in the assay on Lefty1 was 0.201; in assay [8], 0.023; in [10], 0.0964; in assay [15], 0.331; in assay [16] it was -0.0332; with Torsin-1A (Homo sapiens) [17] it was -1.02. The composite z-score is -1.06 in the assay with Torsin-1A (Homo sapiens) [18] and 0.0906 in assay [19]. Further, the z-score is 0.16 in assay [7]; -0.261 (inactive) in assay [9]; -4.18 (inactive) in assay [11]; 1.16 (inactive) in [12]; 0.483 (inactive) in [13]; 0.133 (inactive) in assay [14].
Turning to `CC(=O)NCCCC[C@@H]1NC(=O)[C@H]2C[C@@H](C(=O)NCCCCCCNC(=O)CS)[C@@H](c3ccc(O)cc3)N2C1=O`, the composite z-score was 2.48 in assay [1]; 0.432 in [2]; 0.458 in assay [3]; -0.397 in assay [4]; -0.409 in assay [5]; 0.141 in assay [6]. Also, the composite z-score was -0.712 with Lefty1; 0.485 in assay [8]; 0.151 in assay [10]; -1.22 in assay [15]; 0.0074 in assay [16]; 0.365 with Torsin-1A (Homo sapiens) [17]. The composite z-score came to 2.14 with Torsin-1A (Homo sapiens) [18] and 1.22 in assay [19]. Further, the z-score in [7] was -1.08; in assay [9] it was -0.644 (inactive); in assay [11] it was -0.133 (inactive); in assay [12], -0.619 (inactive); in assay [13], -0.528 (inactive); in [14] it was 0.14 (inactive).
With `CCC(CC)C(O)C1C=CC2C(=O)NC(=O)C2N1Nc1ccccn1` (stereo not given), the composite z-score is 0.823 in [1]; -0.0365 in assay [2]; 0.268 in assay [3]; -0.206 in [4]; 0.872 in assay [5]; 0.0277 in assay [6]. For the same compound, the composite z-score with Lefty1 is -0.0021; in [8] it was 0.0789; in [10], -0.108; in assay [15] it was -0.12; in [16], -0.016; in the assay with Torsin-1A (Homo sapiens) [17], 0.147. The composite z-score amounted to 0.317 in the assay with Torsin-1A (Homo sapiens) [18] and 0.186 in assay [19]. Moreover, the z-score in assay [7] is 0.693; in assay [9] it was -0.0791 (inactive); in [11] it was 1.06 (inactive); in assay [12], -0.515 (inactive); in assay [13], 0.246 (inactive); in [14], 0.783 (inactive).
